# From PubChem BioAssay (NCATS)
# Inconclusive results are not listed. A call without a number means that no potency is given here. Unmarked numbers belong to inactive results. The source made the active and inactive calls. Calls come from the whole dose curve; as a rule, active = well fitted curve in the direction sought with a large enough effect; inconclusive = small, poorly fitted or top-dose-only effect, or another doubt; inactive = no such curve, though single readings can be large; an effect the other way counts as inactive or inconclusive.
# What was measured:
# [1] = qHTS of pediatric cancer cell lines to identify multiple opportunities for drug repurposing: Primary screen for RD cells (AID 1347104); note: nearly all actives have a fitted effect of over 55% in size
# Method in brief: (§1)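 Following a 5-hour attachment period, cells at 500-1,000/well received compounds and were cultured for 48 hours. CellTiter-Glo was added and luminescence read to estimate viable, metabolically active cells.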
# [2] = qHTS of pediatric cancer cell lines to identify multiple opportunities for drug repurposing: Primary screen for control Hh wild type fibroblast cells (AID 1347106); note: nearly all actives have a fitted effect of over 55% in size;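 for activity change, negative = cytotoxic: series mostly up to about 46 µM; a drop in luminescence marks cytotoxicity and a rise apparent proliferation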
# Method in brief: (§2)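 Viability after 48 h compound treatment at 37C, 500-1,000 cells/well, read as ATP luminescence with CellTiter-Glo. Primary screens used 11-point (MIPE, 0.78 nM-46 µM) or 8-point (NPC, 0.59 nM-46 µM) final concentrations; follow-up screens used 11-point dilutions.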
# [3] = qHTS of pediatric cancer cell lines to identify multiple opportunities for drug repurposing: Primary screen for Rh41 cells (AID 1347108); note: nearly all actives have a fitted effect of over 70% in size;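 for activity change, negative = cytotoxic: series mostly up to about 46 µM; luminescence drop marks cytotoxic hits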
# Method in brief: as §1
# [4] = qHTS of pediatric cancer cell lines to identify multiple opportunities for drug repurposing: Primary screen for Rh30 cells (AID 1347107); note: nearly all actives have a fitted effect of over 75% in size; for activity change, negative = cytotoxic: series mostly up to about 46 µM
# Method in brief: as §2
# [5] = qHTS of pediatric cancer cell lines to identify multiple opportunities for drug repurposing: Confirmatory screen for NB1643 cells (AID 1347109); note: nearly all actives have a fitted effect of over 45% in size
# Method in brief: as §2
# [6] = qHTS of pediatric cancer cell lines to identify multiple opportunities for drug repurposing: Confirmatory screen for SK-N-MC cells (AID 1347111);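 note: cells exposed to compound for 48 h before the readout; nearly all actives have a fitted effect of over 70% in size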
# Method in brief: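 SK-N-MC cells at 500-1,000 cells/well in growth media were pre-incubated 5 h, then exposed to compounds at 11-point dilutions for 48 h at 37 degrees C, 5% CO2. Viability was read as CellTiter-Glo luminescence.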
# [7] = qHTS of pediatric cancer cell lines to identify multiple opportunities for drug repurposing: Confirmatory screen for BT-12 cells (AID 1347112); note: nearly all actives have a fitted effect of over 55% in size
# Method in brief: as §2
# [8] = qHTS of pediatric cancer cell lines to identify multiple opportunities for drug repurposing: Confirmatory screen for LAN-5 cells (AID 1347113); note: nearly all actives have a fitted effect of over 65% in size
# Method in brief: as §2
# [9] = qHTS of pediatric cancer cell lines to identify multiple opportunities for drug repurposing: Confirmatory screen for NB-EBc1 cells (AID 1347115); note: nearly all actives have a fitted effect of over 45% in size
# Method in brief: as §2
# [10] = qHTS of pediatric cancer cell lines to identify multiple opportunities for drug repurposing: Primary screen for MG 63 (6-TG R) cells (AID 1347105); note: nearly all actives have a fitted effect of over 50% in size
# Method in brief: as §1
# Potency is the fitted concentration of half-maximal effect.
structure (smiles),measurement,setting,value
COc1ccc(S(=O)(=O)N2c3ccc(Cl)cc3[C@@](O)(c3ccccc3Cl)[C@H]2C(=O)N2CCC[C@@H]2C(N)=O)cc1OC,Potency,[1],inactive
same,Potency,[2],inactive
same,Potency,[3],inactive
CCC(Cc1c(I)cc(I)c(N)c1I)C(=O)O (stereo not drawn),Potency,[1],inactive
same,Potency,[2],inactive
same,Potency,[4],inactive
same,Potency,[3],inactive
CC(C(=O)O)c1cccc(Oc2ccccc2)c1 (stereo not drawn),Potency,[1],inactive
same,Potency,[2],inactive
same,Potency,[4],inactive
same,Potency,[3],inactive
N[C@H](C(=O)O)[C@@H](O)c1ccc(O)c(O)c1,Potency,[1],inactive
same,Potency,[2],inactive
same,Potency,[4],inactive
same,Potency,[3],inactive
Cc1ncc(CO)c(C=O)c1O,Potency,[1],inactive
same,Potency,[2],inactive
same,Potency,[4],inactive
same,Potency,[3],inactive
CC(=O)N[C@@H](CCC(=O)O)C(=O)O,Potency,[1],inactive
same,Potency,[2],inactive
same,Potency,[4],inactive
same,Potency,[3],inactive
CCN1CCN(C(=O)N[C@@H](C(=O)N[C@@H]2C(=O)N3C(C(=O)O)=C(CSc4nnnn4C)CS[C@H]23)c2ccc(O)cc2)C(=O)C1=O,Potency,[1],inactive
same,Potency,[2],inactive
same,Potency,[4],inactive
same,Potency,[3],inactive
Nc1ccc(S(=O)(=O)NCc2ccccc2)cc1,Potency,[1],inactive
same,Potency,[2],inactive
same,Potency,[4],inactive
same,Potency,[3],inactive
COc1cc([C@H]2Oc3cc([C@H]4Oc5cc(O)cc(O)c5C(=O)[C@@H]4O)ccc3O[C@@H]2CO)ccc1O,Potency,[1],inactive
same,Potency,[2],inactive
same,Potency,[4],inactive
same,Potency,[3],inactive
C[C@H]1O[C@@H](O[C@H]2CC[C@@]3(C)[C@H](CC[C@@H]4[C@@H]3C[C@@H](O)[C@]3(C)[C@@H](C5=CC(=O)OC5)CC[C@]43O)C2)C[C@H](O)[C@@H]1O[C@H]1C[C@H](O)[C@H](O[C@H]2C[C@H](O)[C@H](O[C@@H]3O[C@H](CO)[C@@H](O)[C@H](O)[C@H]3O)[C@@H](C)O2)[C@@H](C)O1,Potency,[1],0.15 µM (active)
same,Potency,[2],0.075 µM (active)
same,Potency,[4],inactive
same,Potency,[5],0.414 µM (active)
same,Potency,[6],0.414 µM (active)
same,Potency,[7],0.293 µM (active)
same,Potency,[8],0.414 µM (active)
same,Potency,[9],0.369 µM (active)
CCN(CC)CCOc1ccc2c(c1)C(=O)c1cc(OCCN(CC)CC)ccc1-2,Potency,[1],21.1 µM (active)
same,Potency,[2],inactive
same,Potency,[4],inactive
same,Potency,[5],18.5 µM (active)
same,Potency,[6],7.37 µM (active)
same,Potency,[8],11.7 µM (active)
Nc1ccc(S(=O)(=O)Nc2cnc3ccccc3n2)cc1,Potency,[1],inactive
same,Potency,[2],inactive
same,Potency,[4],inactive
same,Potency,[3],inactive
OC[C@H]1O[C@@H](Oc2ccc(O)cc2)[C@H](O)[C@@H](O)[C@@H]1O,Potency,[1],inactive
same,Potency,[2],inactive
same,Potency,[4],inactive
same,Potency,[3],inactive
NC1CCN(c2nc3c(cc2F)c(=O)c(C(=O)O)cn3-c2ccc(F)cc2F)C1 (stereo not drawn),Potency,[1],inactive
same,Potency,[2],inactive
same,Potency,[4],inactive
same,Potency,[3],inactive
COc1cc(NS(=O)(=O)c2ccc(N)cc2)ncn1,Potency,[1],inactive
same,Potency,[2],inactive
same,Potency,[4],inactive
same,Potency,[3],inactive
CN(Cc1ccc(C(C)(C)C)cc1)Cc1cccc2ccccc12,Potency,[1],inactive
same,Potency,[2],inactive
same,Potency,[4],inactive
same,Potency,[3],inactive
NS(=O)(=O)c1ccc(Cl)c(S(N)(=O)=O)c1,Potency,[1],inactive
same,Potency,[2],inactive
same,Potency,[4],inactive
same,Potency,[3],inactive
Nc1nc(N)c(-c2ccccc2)s1,Potency,[1],inactive
same,Potency,[2],inactive
same,Potency,[4],inactive
same,Potency,[3],inactive
O=C(CCN1CCN2CCCC2C1)N1c2ccccc2Sc2ccc(Cl)cc21 (stereo not drawn),Potency,[1],inactive
same,Potency,[2],inactive
same,Potency,[3],inactive
CCCCCCCCOc1ccc(C(=O)c2ccccc2)c(O)c1,Potency,[1],inactive
same,Potency,[2],inactive
same,Potency,[4],inactive
same,Potency,[3],inactive
Cc1ccc(-c2ncc(Cl)cc2-c2ccc(S(C)(=O)=O)cc2)cn1,Potency,[1],inactive
same,Potency,[2],inactive
same,Potency,[4],inactive
same,Potency,[3],inactive
CCc1cc(Cl)c(OC)c(C(=O)NC[C@@H]2CCCN2CC)c1O,Potency,[1],inactive
same,Potency,[2],inactive
same,Potency,[4],inactive
same,Potency,[3],inactive
Cc1c(-c2ccccc2)oc2c(C(=O)OCCN3CCCCC3)cccc2c1=O,Potency,[1],inactive
same,Potency,[2],inactive
same,Potency,[3],inactive
CC(C)Cn1cnc2c1c(=O)n(C)c(=O)n2C,Potency,[1],inactive
same,Potency,[2],inactive
same,Potency,[4],inactive
same,Potency,[3],inactive
CCOc1ccc(NC(C)=O)cc1,Potency,[1],inactive
same,Potency,[2],inactive
same,Potency,[3],inactive
CCC(C(=O)OCCOCCN(CC)CC)c1ccccc1 (stereo not drawn),Potency,[1],inactive
same,Potency,[2],inactive
same,Potency,[4],inactive
same,Potency,[3],inactive
O=C(O)CCc1nc2ccccc2[nH]1,Potency,[1],inactive
same,Potency,[2],inactive
same,Potency,[3],inactive
NC(N)=NN=C(/C=C/c1ccc([N+](=O)[O-])o1)/C=C/c1ccc([N+](=O)[O-])o1,Potency,[1],0.841 µM (active)
same,Potency,[2],21.1 µM (active)
same,Potency,[4],3.35 µM (active)
same,Potency,[3],1.19 µM (active)
same,Potency,[5],1.17 µM (active)
same,Potency,[7],9.27 µM (active)
same,Potency,[8],1.17 µM (active)
CN(C)C(=O)Nc1ccc(Cl)c(Cl)c1,Potency,[1],inactive
same,Potency,[2],inactive
same,Potency,[4],inactive
same,Potency,[3],inactive
same,Potency,[9],23.3 µM (active)
CCCCCCCCCCCCSCCOCCO,Potency,[1],inactive
same,Potency,[2],inactive
same,Potency,[4],inactive
same,Potency,[3],inactive
Cl/C(=C\n1cncn1)c1ccc(Cl)cc1Cl,Potency,[1],inactive
same,Potency,[2],inactive
same,Potency,[4],inactive
same,Potency,[3],inactive
N=C(N)N1CCc2ccccc2C1,"activity change, negative = cytotoxic",[1],-9.62% [at 4.84 µM]
same,"activity change, negative = cytotoxic",[2],-9.54% [at 4.84 µM]
same,"activity change, negative = cytotoxic",[3],1.21% [at 4.84 µM]
Clc1cccc(C(c2ccc3nc[nH]c3c2)n2ccnc2)c1 (stereo not drawn),Potency,[1],inactive
same,Potency,[2],inactive
same,Potency,[4],inactive
same,Potency,[3],inactive
CN1CCN(c2c(F)cc3c(=O)c(C(=O)O)cn4c3c2SCC4)CC1,Potency,[1],inactive
same,Potency,[2],inactive
same,Potency,[3],inactive
COC(=O)C(c1ccccc1Cl)N1CCc2sccc2C1 (stereo not drawn),Potency,[1],inactive
same,Potency,[2],inactive
same,Potency,[4],inactive
same,Potency,[3],inactive
NC(=O)n1c(O)c(C(=O)c2cccs2)c2cc(Cl)ccc21,Potency,[10],inactive
same,Potency,[2],inactive
same,Potency,[4],inactive
same,Potency,[3],inactive
CC(=O)O[C@]1(C(C)=O)CC[C@H]2[C@@H]3C=C(Cl)C4=CC(=O)CC[C@]4(C)[C@H]3CC[C@@]21C,Potency,[10],inactive
same,Potency,[2],inactive
same,Potency,[4],inactive
O=c1[nH]c(=O)n([C@H]2C[C@H](O)[C@@H](CO)O2)cc1F,Potency,[10],inactive
same,Potency,[2],inactive
CC(C)=CCOc1ccc(/C=C/C(=O)c2ccc(OCC=C(C)C)cc2OCC(=O)O)cc1,Potency,[10],33.5 µM (active)
same,Potency,[2],inactive
same,Potency,[4],inactive
same,Potency,[3],inactive
CCc1oc2ccccc2c1C(=O)c1cc(Br)c(O)c(Br)c1,Potency,[2],inactive
same,Potency,[4],inactive
same,Potency,[3],inactive
CC(=O)OC[C@H]1O[C@@H](n2ncc(=O)[nH]c2=O)[C@H](OC(C)=O)[C@@H]1OC(C)=O,Potency,[10],inactive
same,Potency,[2],inactive
same,Potency,[4],inactive
same,Potency,[3],inactive
O=C(CCCN1CC=C(n2c(=O)[nH]c3ccccc32)CC1)c1ccc(F)cc1,Potency,[10],inactive
same,Potency,[5],inactive
same,Potency,[8],inactive
same,Potency,[9],inactive
CC(C)(Cc1c[nH]c2ccccc12)NCC(O)COc1ccccc1C#N (stereo not drawn),Potency,[10],inactive
same,Potency,[2],inactive
same,Potency,[4],inactive
same,Potency,[3],inactive
CCN(CC)CCOC(=O)C(Cc1cccc2ccccc12)CC1CCCO1 (stereo not drawn),Potency,[10],inactive
same,Potency,[2],inactive
same,Potency,[3],inactive
C[C@H]1[C@H]2CC[C@H]3[C@@H]4CC=C5C[C@@H](N(C)C)CC[C@]5(C)[C@H]4CC[C@]23CN1C,Potency,[10],inactive
same,Potency,[2],inactive
same,Potency,[4],inactive
same,Potency,[3],inactive
O=C(O)CCNC(=O)c1ccccc1,Potency,[1],inactive
same,Potency,[2],inactive
same,Potency,[3],inactive
CN1CCN(CCC(=O)N2c3ccccc3Sc3ccc(C(F)(F)F)cc32)CC1,Potency,[1],23.7 µM (active)
same,Potency,[4],inactive
CCOC(=O)c1c(N)sc2c1CCN(Cc1ccccc1)C2,Potency,[10],inactive
same,Potency,[2],inactive
same,Potency,[4],inactive
same,Potency,[3],inactive
C#C[C@]1(O)CC[C@H]2[C@@H]3CCC4=Cc5oncc5C[C@]4(C)[C@H]3CC[C@@]21C,Potency,[10],inactive
same,Potency,[2],inactive
same,Potency,[4],inactive
same,Potency,[3],inactive
CCCCCCCCCCCCCC[N+](C)(C)Cc1ccccc1,Potency,[1],21.1 µM (active)
same,Potency,[3],18.8 µM (active)
CCOC(=O)[C@@](C)(N)Cc1ccc(O)c(O)c1,Potency,[2],inactive
CC[C@H](c1ccc(O)cc1)[C@@H](CC)c1ccc(O)cc1,Potency,[10],13.3 µM (active)
same,Potency,[2],inactive
same,Potency,[4],inactive
same,Potency,[3],inactive
N/C(=N\N=C\c1ccc(Cl)cc1)N/N=C/c1ccc(Cl)cc1,Potency,[2],inactive
same,Potency,[4],inactive
same,Potency,[3],inactive
CCCCCCCCCCC[C@@H](C[C@@H]1OC(=O)[C@H]1CCCCCC)OC(=O)[C@H](CC(C)C)NC=O,Potency,[2],inactive
same,Potency,[3],inactive
same,Potency,[5],inactive
same,Potency,[7],inactive
same,Potency,[8],inactive
same,Potency,[9],inactive
O=C(Oc1cccc2cccnc12)c1ccccc1,Potency,[2],inactive
same,Potency,[7],9.27 µM (active)
same,Potency,[8],9.27 µM (active)
O=C(N/N=C/c1ccc([N+](=O)[O-])o1)c1ccc(O)cc1,Potency,[10],inactive
same,Potency,[2],inactive
same,Potency,[4],inactive
CCOC(=O)Nc1ccc2c(c1)N(C(=O)CCN1CCOCC1)c1ccccc1S2,Potency,[2],inactive
same,Potency,[4],inactive
same,Potency,[3],inactive
CCOc1ccccc1C(N)=O,Potency,[2],inactive
same,Potency,[3],inactive
CC(C)n1c(/C=C/[C@@H](O)C[C@@H](O)CC(=O)O)c(-c2ccc(F)cc2)c2ccccc21,Potency,[10],0.841 µM (active)
same,Potency,[2],inactive
CCO[C@@H]1O[C@H](C(COCc2ccccc2)OCc2ccccc2)[C@H](OCc2ccccc2)[C@H]1O (stereo partly drawn),Potency,[10],10.6 µM (active)
same,Potency,[2],inactive
same,Potency,[4],inactive
